# Activity calls are given as the source filed them. Rule as the data show it, unless noted: active = inhibition above about 80%; inactive = the rest.
# Legend:
# [1] = LFS_MB_P medulloblastoma growth inhibition, cell-based, chromothripsis tumors, cisplatin or BGB combos (AID 1671449); conditions: LFS_MB_P medulloblastoma cells;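 also: cells exposed for 96 hours; 0% = vehicle DMSO and 100% = killing by high DMSO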
# [2] = HDN33 neuroblastoma growth inhibition, cell-based, chromothripsis tumors, cisplatin or BGB combos (AID 1671450); conditions: HDN33 neuroblastoma cells, stronger effect = higher value;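 also: cells exposed to compound for four days; 0% = vehicle DMSO and 100% = cell killing by high DMSO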
# [3] = ICB984 medulloblastoma cell growth inhibition, synergistic combos for chromothripsis tumors, cisplatin or BGB combos (AID 1671451; call rule not given here;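 also: cells exposed for 96 hours before readout; 0% = vehicle DMSO and 100% = killing by high DMSO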); conditions: ICB984 medulloblastoma cells, drug combinations, stronger effect = higher value
# [4] = LFS_MB_1R medulloblastoma cell growth inhibition, synergistic combos for chromothripsis tumors, cisplatin or BGB combos (AID 1671452); conditions: LFS_MB_1R medulloblastoma cells, stronger effect = higher value;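 also: cells exposed for 96 hours before readout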
# [5] = HTB85 osteosarcoma cell growth inhibition, synergistic combos for chromothripsis tumors, BGB or cisplatin IC20 combos (AID 1671453); conditions: HTB85 osteosarcoma cells, drug combinations, stronger effect = higher value;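 also: cells exposed for 96 hours before readout; 0% = vehicle DMSO and 100% = high DMSO killing control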
# [6] = CRL2098 osteosarcoma cell growth inhibition, synergistic combos for chromothripsis tumors, BGB or cisplatin IC20 combos (AID 1671454); conditions: CRL2098 osteosarcoma cells, drug combinations, stronger effect = higher value;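 also: cells exposed for 96 h before readout; 0% = vehicle DMSO and 100% = killing by high DMSO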
# [7] = HD-MB03 medulloblastoma cell growth inhibition, synergistic combos for chromothripsis tumors, BGB or cisplatin IC20 combos (AID 1671455; in the data active = inhibition above about 83%;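 also: 0% = vehicle DMSO and 100% = high DMSO as cytotoxic control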); conditions: HD-MB03 medulloblastoma cells, stronger effect = higher value
# [8] = UWB1.289 ovarian carcinoma cell growth inhibition, synergistic combos for chromothripsis tumors, BGB or cisplatin combos (AID 1671456); conditions: UWB1.289 ovarian carcinoma cells, stronger effect = higher value;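 also: cells exposed to compound for four days; 0% = vehicle DMSO and 100% = killing by high DMSO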
# [9] = LFS_MB_2R medulloblastoma cell growth inhibition, synergistic combos for chromothripsis tumors, cisplatin combos (AID 1671457); conditions: LFS_MB_2R medulloblastoma cells, stronger effect = higher value;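 also: cells exposed to compound for four days before readout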
# [10] = MDA-MB-436 breast carcinoma cell growth inhibition, synergistic combos for chromothripsis tumors, BGB or cisplatin combos (AID 1671458; call rule not given here;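 also: cells exposed for 96 hours; 0% = vehicle DMSO and 100% = killing by high DMSO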); conditions: MDA-MB-436 breast carcinoma growth inhibition, drug combinations, stronger effect = higher value
# [11] = UWB1.289_BRCA1 ovarian cancer growth, cell-based, BGB or cisplatin combinations (AID 1671459); conditions: UWB1.289 BRCA1 ovarian carcinoma, drug combinations, stronger effect = higher value
# [12] = human astrocyte viability loss, single and combined drugs, cytotoxicity control for chromothriptic childhood tumor combination screen, cell-based, BGB or cisplatin IC20 combos (AID 1671460); conditions: Human astrocytes, drug combinations, stronger effect = higher value;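 also: cells exposed to compounds for 96 hours before viability readout; 0% = vehicle and 100% = killing control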
# [13] = growth inhibition of BT084 medulloblastoma cells, cell-based, ICGC_MB145, cisplatin and BGB IC40 combos (AID 1671461); conditions: drug combinations, stronger effect = higher value;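 also: cells exposed to drugs for 96 hours; 0% = vehicle DMSO and 100% = high DMSO full killing control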
# [14] = growth inhibition of RCMB18 medulloblastoma cells, cell-based, cisplatin and BGB IC40 combos (AID 1671462); conditions: stronger effect = higher value;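 also: cells exposed to compound for four days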
# [15] = growth inhibition of CRL1545 osteosarcoma cells, cell-based, cisplatin and BGB IC20 combos (AID 1671464); conditions: stronger effect = higher value;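 also: cells exposed to compound for 96 hours before readout; 0% = vehicle DMSO and 100% = high DMSO killing control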
# [16] = at 0.5 µM, stronger effect = higher value
# [17] = measured here: combination with BGB IC20, at 0.005 µM
# [18] = measured here: combination with BGB IC40, at 0.005 µM
# [19] = measured here: combination with BGB IC40, at 0.05 µM
# [20] = measured here: combination with cisplatin, at 0.5 µM, stronger effect = higher value
# [21] = measured here: combination with cisplatin, at 5 µM, stronger effect = higher value
# [22] = measured here: with BGB IC20 combination, at 0.5 µM
# [23] = measured here: with cisplatin IC20 combination, at 0.5 µM
# [24] = measured here: 5 uM single agent, at 5 µM
# [25] = measured here: combination with cisplatin, at 0.5 µM
# [26] = measured here: combination with cisplatin, at 5 µM
# [27] = measured here: with BGB IC20, at 0.5 µM
# [28] = measured here: with BGB IC20, at 5 µM
# [29] = measured here: with cisplatin IC20, at 0.5 µM
# [30] = measured here: with cisplatin IC20, at 5 µM
# [31] = measured here: combination with BGB at IC20, at 0.5 µM
# [32] = measured here: combination with cisplatin at IC20, at 0.5 µM
# [33] = measured here: combo with BGB at IC20, at 0.5 µM
# [34] = measured here: combo with cisplatin at IC20, at 0.5 µM
# [35] = measured here: inhibition with BGB combination, at 0.05 µM
# [36] = measured here: inhibition with cisplatin combination, at 0.05 µM
# [37] = measured here: BGB combination, at 0.5 µM
# [38] = measured here: BGB combination, at 5 µM
# [39] = measured here: cisplatin combination, at 0.5 µM
# [40] = measured here: cisplatin combination, at 5 µM
# [41] = BGB combination, concentration series, at 5 µM
# [42] = cisplatin combination, concentration series, at 5 µM
# [43] = measured here: combo with BGB IC20, at 0.5 µM
# [44] = measured here: combo with cisplatin IC20, at 0.5 µM
# [45] = cisplatin combination, at 0.5 µM
# [46] = measured here: BGB IC40 combination 0.05 uM, at 0.05 µM
# [47] = measured here: BGB IC40 combination, at 0.05 µM
smiles,measurement,setting,value
CCC(C)C(=O)OC1CC(C)C=C2C=CC(C)C(CCC3CC(O)CC(=O)O3)C21 (stereo unspecified),inhibition,[1]; [16],-40.1% (inactive)
same,inhibition,[1]; [17],-11.8%
same,inhibition,[1]; [18],-21.9%
same,inhibition,[1]; [19],-1.78%
same,inhibition,[1]; [20],-46.1%
same,inhibition,[1]; [21],-44.5%
same,inhibition,"[2]; BGB combo, at 5 µM",63.1%
same,inhibition,[2]; at 0.5 µM,21.8% (inactive)
same,inhibition,"[2]; cisplatin combo, at 5 µM",52.4%
same,inhibition,[2]; [22],26.6%
same,inhibition,[2]; [23],11.5%
same,inhibition,"[2]; single agent, at 5 µM",65.1%
same,inhibition,"[3]; BGB IC20 combo, at 0.005 µM",0.285%
same,inhibition,"[3]; BGB IC40 combo, at 0.005 µM",16.8%
same,inhibition,"[3]; BGB IC40 combo, at 0.05 µM",20.5%
same,inhibition,[3]; at 0.5 µM,-5.66% (inactive)
same,inhibition,"[3]; cisplatin combo, at 0.05 µM",20.5%
same,inhibition,"[3]; cisplatin combo, at 0.5 µM",-11.6%
same,inhibition,"[3]; cisplatin combo, at 5 µM",-5.67%
same,inhibition,[3]; [24],-12.3%
same,inhibition,[4]; at 0.5 µM,22% (inactive)
same,inhibition,[4]; [19],-11%
same,inhibition,[4]; [25],12.3%
same,inhibition,[4]; [26],12%
same,inhibition,[5]; at 0.5 µM,-1.62% (inactive)
same,inhibition,[5]; [27],-18.6%
same,inhibition,[5]; [28],74.3%
same,inhibition,[5]; [29],-1.27%
same,inhibition,[5]; [30],74.6%
same,inhibition,"[5]; single agent, at 5 µM",73.5%
same,inhibition,[6]; at 0.5 µM,-29.5% (inactive)
same,inhibition,[6]; [31],-33%
same,inhibition,[6]; [32],-19.4%
same,inhibition,[7]; at 0.5 µM,30.1% (inactive)
same,inhibition,[7]; [33],26.5%
same,inhibition,[7]; [34],26.8%
same,inhibition,[8]; at 0.5 µM,5.25% (inactive)
same,inhibition,[8]; [35],-16.1%
same,inhibition,[8]; [36],5.33%
same,inhibition,[9]; at 0.5 µM,-20.3% (inactive)
same,inhibition,[9]; [25],-23.3%
same,inhibition,[9]; [26],-7.2%
same,inhibition,[10]; at 0.5 µM,-16.4% (inactive)
same,inhibition,[10]; [37],-18.4%
same,inhibition,[10]; [38],-6.45%
same,inhibition,[10]; [39],-23%
same,inhibition,[10]; [40],8.95%
same,inhibition,[11]; [41],23.4%
same,inhibition,[11]; at 0.5 µM,3.85% (inactive)
same,inhibition,[11]; [42],29.3%
same,inhibition,[12]; at 0.5 µM,-9.68% (inactive)
same,inhibition,[12]; [43],-8.02%
same,inhibition,[12]; [44],-11.2%
same,inhibition,[13]; at 0.5 µM,6.42% (inactive)
same,inhibition,[13]; [45],24.4%
same,inhibition,"[13]; cisplatin combination, at 5 µM",33.2%
same,inhibition,[13]; [46],4.47%
same,inhibition,"[13]; single agent, at 5 µM",25.9%
same,inhibition,[14]; at 0.5 µM,1.38% (inactive)
same,inhibition,"[14]; cisplatin combo, at 5 µM",4.72%
same,inhibition,[14]; [47],-3.68%
same,inhibition,[14]; [25],2.71%
same,inhibition,"[14]; single agent, at 5 µM",8.59%
same,inhibition,[15]; at 0.5 µM,4.53% (inactive)
same,inhibition,[15]; [22],12.6%
same,inhibition,[15]; [23],0.492%
same,inhibition,"[15]; single agent, at 0.05 µM",-12.7%
same,inhibition,"[15]; single agent, at 5 µM",11.3%
O=C(CCSc1nc2ccccc2c(=O)[nH]1)NC1CCC(c2nnc(-c3ccccc3)o2)CC1 (stereo unspecified),inhibition,[1]; [16],-18.8% (inactive)
same,inhibition,[1]; [17],-14.4%
same,inhibition,[1]; [18],-25.3%
same,inhibition,[1]; [19],-55.5%
same,inhibition,[1]; [20],-16.2%
same,inhibition,[1]; [21],-49.7%
same,inhibition,"[2]; BGB combo, at 5 µM",11.8%
same,inhibition,[2]; at 0.5 µM,16.1% (inactive)
same,inhibition,"[2]; cisplatin combo, at 5 µM",29.6%
same,inhibition,[2]; [22],8.27%
same,inhibition,[2]; [23],21.3%
same,inhibition,"[2]; single agent, at 5 µM",32.4%
same,inhibition,"[3]; BGB IC20 combo, at 0.005 µM",-2.22%
same,inhibition,"[3]; BGB IC40 combo, at 0.005 µM",-49.4%
same,inhibition,"[3]; BGB IC40 combo, at 0.05 µM",-27.2%
same,inhibition,[3]; at 0.5 µM,-25.5% (inactive)
same,inhibition,"[3]; cisplatin combo, at 0.05 µM",-31.8%
same,inhibition,"[3]; cisplatin combo, at 0.5 µM",-22.3%
same,inhibition,"[3]; cisplatin combo, at 5 µM",-10.9%
same,inhibition,[3]; [24],-18.3%
same,inhibition,[4]; at 0.5 µM,-14.6% (inactive)
same,inhibition,[4]; [19],6.03%
same,inhibition,[4]; [25],-5.82%
same,inhibition,[4]; [26],-21.2%
same,inhibition,[5]; at 0.5 µM,2.93% (inactive)
same,inhibition,[5]; [27],-9.32%
same,inhibition,[5]; [28],-14.4%
same,inhibition,[5]; [29],5.46%
same,inhibition,[5]; [30],-13.6%
same,inhibition,"[5]; single agent, at 5 µM",0.754%
same,inhibition,[6]; at 0.5 µM,-30.9% (inactive)
same,inhibition,[6]; [31],-25.3%
same,inhibition,[6]; [32],-55.1%
same,inhibition,[7]; at 0.5 µM,5.94% (inactive)
same,inhibition,[7]; [33],-6.25%
same,inhibition,[7]; [34],23%
same,inhibition,[8]; at 0.5 µM,10.2% (inactive)
same,inhibition,[8]; [35],-3.32%
same,inhibition,[8]; [36],13%
same,inhibition,[9]; at 0.5 µM,-3.45% (inactive)
same,inhibition,[9]; [25],-13.5%
same,inhibition,[9]; [26],-4.17%
same,inhibition,[10]; at 0.5 µM,4.84% (inactive)
same,inhibition,[10]; [37],-2.01%
same,inhibition,[10]; [38],-13.2%
same,inhibition,[10]; [39],5.45%
same,inhibition,[10]; [40],-2.11%
same,inhibition,[11]; [41],9.22%
same,inhibition,[11]; at 0.5 µM,8.17% (inactive)
same,inhibition,[11]; [42],-16.8%
same,inhibition,[12]; at 0.5 µM,41.8% (inactive)
same,inhibition,[12]; [43],31.3%
same,inhibition,[12]; [44],43.3%
same,inhibition,[13]; at 0.5 µM,-6.61% (inactive)
same,inhibition,[13]; [45],-27.5%
same,inhibition,"[13]; cisplatin combination, at 5 µM",2.51%
same,inhibition,[13]; [46],-56.9%
same,inhibition,"[13]; single agent, at 5 µM",-15.2%
same,inhibition,[14]; at 0.5 µM,-4.49% (inactive)
same,inhibition,"[14]; cisplatin combo, at 5 µM",16.1%
same,inhibition,[14]; [47],-6.16%
same,inhibition,[14]; [25],22.5%
same,inhibition,"[14]; single agent, at 5 µM",-14.1%
same,inhibition,[15]; at 0.5 µM,-21.1% (inactive)
same,inhibition,[15]; [22],-27%
same,inhibition,[15]; [23],-20%
same,inhibition,"[15]; single agent, at 0.05 µM",24.5%
same,inhibition,"[15]; single agent, at 5 µM",-45%

# From PubChem BioAssay
